These sequences were tested against COL20A1 (assay: pooled miR-30 sensor sort-seq; sequence = guide strand). Conditions: shRNA.
TATCTGAACTTGGAAATGCTAC gave a sensor-assay potency score (higher = more potent) of -0.775.
TTGAACTTGCTCTCTTCCCAGG gave a sensor-assay potency score (higher = more potent) of -1.19.
Work on TCTTCCTGAGCTTTTCTCCTGG yielded a sensor-assay potency score (higher = more potent) of -0.053.

The sequences below were run against COL23A1 in the same assay as above. Conditions: shRNA.
TTCGCTAGTCCGTCCAACTTCT was tested, and the sensor-assay potency score (higher = more potent) was -0.113.
TTGCTGGGAACACTTGCTGGAG gave a sensor-assay potency score (higher = more potent) of -1.43.
TTTGCCTGCACAGCCCACCTAG gave a sensor-assay potency score (higher = more potent) of -1.12.
In the case of TAGTCGATCACCACTGTGTCTC, the sensor-assay potency score (higher = more potent) was -0.624.
For TTCTCTCCACGCTCGCTCCGAT, the sensor-assay potency score (higher = more potent) was -1.13.
TCATAGTCGATCACCACTGTGT gave a sensor-assay potency score (higher = more potent) of 0.319.
TTGTCCTTGGTCTCCCCGGGGG showed a sensor-assay potency score (higher = more potent) of -1.12.
TAGAGCTAGACCCTCGTGGGGG was tested, and the sensor-assay potency score (higher = more potent) was -0.316.
For TTGCTTTGCCTGCACAGCCCAC, the sensor-assay potency score (higher = more potent) was -1.59.
Sequence TAGTCCGTCCAACTTCTCCCGC has a sensor-assay potency score (higher = more potent) of -1.02.
Sequence TCTACCTTCATCTCCTTCCTGG has a sensor-assay potency score (higher = more potent) of 0.0937.
With TTGAGGGCATCCAAGATCCTGC the sensor-assay potency score (higher = more potent) was -1.13.

What follows are sequences tested against COL4A2 in the same assay as above. Conditions: shRNA.
Work on TTTAATGTCTTTCATTCCTGGC yielded a sensor-assay potency score (higher = more potent) of -0.64.
In the case of TACAGGAAGGGCATGGTGCTGA, the sensor-assay potency score (higher = more potent) was -0.213.
With TAGTAGCAGACATCACCAGGGT the sensor-assay potency score (higher = more potent) was 0.056.
Sequence TTGGTTGTGATTGTTCTGGAAT has a sensor-assay potency score (higher = more potent) of -0.89.
For TCTATCTCCTTTTAGCCCGGGG, the sensor-assay potency score (higher = more potent) was -0.278.
With TTTGATAGCTTCGTCGCCTTCT the sensor-assay potency score (higher = more potent) was 0.156.
In the case of TTAAATCTCAGGGACAACGTGG, the sensor-assay potency score (higher = more potent) was -0.373.
TTTACGTCCCTGCAGTCCCGGG was tested, and the sensor-assay potency score (higher = more potent) was -1.37.
In the case of TTGGTCTCCTTTCTGTCCTGGG, the sensor-assay potency score (higher = more potent) was -0.772.
In the case of TCACATCTGTGTCACAATCTAT, the sensor-assay potency score (higher = more potent) was -0.621.
Sequence TTTGTAGTCGTTACACAGGAGG has a sensor-assay potency score (higher = more potent) of -1.03.
TTCTCCTGGAGTACCCTTCGTT showed a sensor-assay potency score (higher = more potent) of -0.712.
Sequence TCACACACAGAACAGCGGCTGA has a sensor-assay potency score (higher = more potent) of -0.772.
Work on TTTCTCTCCTTTAATGTCTTTC yielded a sensor-assay potency score (higher = more potent) of -0.595.
For TATCCGATCCACAAACTCCGCC, the sensor-assay potency score (higher = more potent) was -0.539.
Work on TACATCTGCATTCCCCAGCGTC yielded a sensor-assay potency score (higher = more potent) of -0.779.
Work on TTGCATTCGATGAATGGTGTGG yielded a sensor-assay potency score (higher = more potent) of 0.0414.
For TAGGACTTGTCGTTCCGGCTGG, the sensor-assay potency score (higher = more potent) was 0.103.
Work on TAGGGCTTGATCTCGTCCTCGG yielded a sensor-assay potency score (higher = more potent) of -0.228.
ATCTGTGTCACAATCTATTTGT was tested, and the sensor-assay potency score (higher = more potent) was -0.377.
TAAATTTATAGTGTCCCCGATG gave a sensor-assay potency score (higher = more potent) of -0.984.
TGATTGTTCTGGAATCTCCTTT showed a sensor-assay potency score (higher = more potent) of 0.225.
With TAGTAGTGGCAGGTGCCGCGGC the sensor-assay potency score (higher = more potent) was -0.784.
Sequence TGTCACAATCTATTTGTCCTGG has a sensor-assay potency score (higher = more potent) of 0.235.

Reference: the OligoGym collection
